Structures are written as SMILES. Results filed as inconclusive are left out. Active and inactive are the calls of the source. Rule for the calls, unless noted: active = hit-call score of the fitted dose curve at least 0.9, where 1 is the maximum; inactive = score below 0.9.

The record followed here is PubChem BioAssay (EPA / NIEHS).

The target in experiment [1] is human Thyroid Receptor alpha (THRa1), THRA (gene 7067) (UniProt P10827). Description: ATG_THRa1_TRANS: Attagene TRANS-FACTORIAL HepG2 Assay for human Thyroid Receptor alpha (THRa1) (AID 2283014; active = hit-call score of the fitted dose curve at least 0.9, where 1 is the maximum). The procedure, abridged:
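HepG2 cells transiently transfected with chimeric NR-Gal4 and GAL4-UAS reporter units, dosed 24 h. Reporter mRNA quantified by RT-PCR, fluorescent labeling, HpaI digestion and capillary electrophoresis; gain-of-signal fit versus DMSO.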

Read-out in experiment [2]: E-selectin (Homo sapiens) (UniProt P16581)
The experiment can be described thus: BSK_3C_Eselectin: BioMAP Diversity Plus: 3C Assay for Eselectin Biomarker Activity (AID 2283015).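 For outcome: cell surface E-selectin protein quantified by ELISA 24 h after dosing.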 The settings on record: primary human endothelial cells (HUVEC); actives raise or lower the signal. The procedure, abridged:
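Primary human umbilical vein endothelial cells (3C system), read 24 h after compound addition; E-selectin measured by ELISA. Bidirectional curve fitting against DMSO baseline; cytotoxicity by parallel SRB total-protein staining.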

Read-out in experiment [3]: Interleukin-1 alpha (IL1a), IL1A (gene 3552)
The experiment can be described thus: BSK_BE3C_IL1a: BioMAP Diversity Plus: BE3C Assay for Interleukin-1 alpha (IL1a) Biomarker Activity (AID 2283016). The settings on record: primary human bronchial epithelial cells; actives raise or lower the signal. The procedure, abridged: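 ELISA read-out of IL-1a from human lung bronchial epithelial primary cells, 24 h post-dose. Gain or loss of signal fitted relative to DMSO negative control.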

Read-out in experiment [4]: Monocyte Chemoattractant Protein-1 (MCP1), CCL2 (gene 6347)
Description: BSK_3C_MCP1: BioMAP Diversity Plus: 3C Assay for Monocyte Chemoattractant Protein-1 (MCP1) Biomarker Activity (AID 2283017). As to conditions: primary human endothelial cells (HUVEC); actives raise or lower the signal. A digest of the protocol:
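Human umbilical vein endothelial cells (3C system) exposed to chemicals for 24 h; MCP-1 quantified by ELISA against the DMSO baseline with bidirectional fitting, and parallel SRB staining used to assess cytotoxicity.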

Read-out in experiment [5]: Monocyte Chemoattractant Protein-1 (MCP1), CCL2 (gene 6347)
Description: BSK_4H_MCP1: BioMAP Diversity Plus: 4H Assay for Monocyte Chemoattractant Protein-1 (MCP1) Biomarker Activity (AID 2283018). The settings on record: primary human endothelial cells (HUVEC); actives raise or lower the signal. A digest of the protocol:
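HUVEC primary cells, 24 h post-dose, MCP-1 by ELISA. Gain or loss of signal fitted bidirectionally vs DMSO baseline. Cytotoxicity: SRB stain (0.1% after 10% TCA fixation), read 560 nm, parallel cultures.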

Read-out in experiment [6]: Human Leukocyte Antigen - DR isotype (HLADR), HLA-DRA (gene 3122)
The experiment can be described thus: BSK_3C_HLADR: BioMAP Diversity Plus: 3C Assay for Human Leukocyte Antigen - DR isotype (HLADR) Biomarker Activity (AID 2283019). The settings on record: primary human endothelial cells (HUVEC); actives raise or lower the signal. The procedure, abridged: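 HUVEC monoculture, HLA-DR measured by ELISA 24 h after chemical dosing. Fitted bidirectionally against DMSO baseline; parallel SRB staining assessed cytotoxicity, with 3C proliferation read by SRB at 48 h.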

Read-out in experiment [7]: Interleukin-8 (IL8), CXCL8 (gene 3576)
The experiment can be described thus: BSK_3C_IL8: BioMAP Diversity Plus: 3C Assay for Interleukin-8 (IL8) Biomarker Activity (AID 2283020). As to conditions: primary human endothelial cells (HUVEC); actives raise or lower the signal. A digest of the protocol:
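HUVEC, 3C stimulation; 24 h compound exposure; IL-8 read by ELISA; gain or loss of signal fitted relative to DMSO control.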

Read-out in experiment [8]: Monokine induced gamma interferon (MIG), CXCL9 (gene 4283)
The experiment can be described thus: BSK_3C_MIG: BioMAP Diversity Plus: 3C Assay for Monokine induced gamma interferon (MIG) Biomarker Activity (AID 2283021).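 For AC50: MIG protein level measured by immunoassay in the treated endothelial cultures.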 As to conditions: primary human endothelial cells (HUVEC); actives raise or lower the signal. A digest of the protocol: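 HUVEC, 3C system; 24 h chemical exposure; MIG by ELISA; bidirectional fit vs DMSO baseline.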

Experiment [9] deals with human Vitamin D Receptor (VDR), VDR (gene 7421) (UniProt P11473). The experiment can be described thus: ATG_VDR_TRANS: Attagene TRANS-FACTORIAL HepG2 Assay for human Vitamin D Receptor (VDR) (AID 2283022; active = hit-call score of the fitted dose curve at least 0.9, where 1 is the maximum). A digest of the protocol: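 HepG2 cells were transiently transfected with GAL4-UAS reporter units and a chimeric VDR-Gal4 construct, then dosed for 24 hours. Reporter mRNA was quantified by RT-PCR, fluorescent labeling, HpaI digestion and capillary electrophoresis; gain of signal analysed vs DMSO.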

Experiment [10] is described as follows: BSK_3C_SRB: Viability Assessment in the BioMAP Diversity Plus: 3C Assay (AID 2283023).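 Note: fitted both ways against DMSO so a hit may be signal rise or drop.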 As to conditions: primary human endothelial cells (HUVEC). The procedure, abridged:
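Human umbilical vein endothelial cells in the 3C system, treated 24 h. Total protein measured by 0.1% sulforhodamine B staining after 10% TCA fixation, read at 560 nm; bidirectional fit versus DMSO.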

Read-out in experiment [11]: Matrix Metallopeptidase 1 (MMP1), MMP1 (gene 4312)
The experiment can be described thus: BSK_BE3C_MMP1: BioMAP Diversity Plus: BE3C Assay for Matrix Metallopeptidase 1 (MMP1) Biomarker Activity (AID 2283024). The settings on record: primary human bronchial epithelial cells; actives raise or lower the signal. A digest of the protocol: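 ELISA read-out of MMP1 in human lung bronchial epithelial primary cultures, 24 h post-dose; bidirectional curve fit vs DMSO baseline, gain or loss of signal scored.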

Read-out in experiment [12]: Pselectin, SELP (gene 6403)
Description: BSK_4H_Pselectin: BioMAP Diversity Plus: 4H Assay for Pselectin Biomarker Activity (AID 2283026). The settings on record: primary human endothelial cells (HUVEC); actives raise or lower the signal. The procedure, abridged: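 HUVEC, 24 h chemical exposure; P-selectin read by ELISA. Bidirectional curve fit vs DMSO baseline; gain or loss of signal scored.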

Experiment [13] in a line: BSK_4H_SRB: Viability Assessment in the BioMAP Diversity Plus: 4H Assay (AID 2283027).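 For AC50: curves fitted both ways versus DMSO so AC50 may be loss or gain.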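 Note: cells exposed to compound for 24 h before staining.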 As to conditions: primary human endothelial cells (HUVEC). A digest of the protocol:
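HUVEC, 24 h post-dose; 10% TCA fix, 0.1% SRB stain, A560 nm. Total protein = overt cytotoxicity, parallel to biomarker read. Bidirectional fit vs DMSO baseline.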

Experiment [14] is described as follows: BSK_BE3C_SRB: Viability Assessment in the BioMAP Diversity Plus: BE3C Assay (AID 2283028). As to conditions: primary human bronchial epithelial cells. A digest of the protocol:
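Human bronchial epithelial primary cells in confluent culture, 24 h after chemical dosing; total protein by 0.1% SRB staining after 10% TCA fixation, read at 560 nm. Bidirectional fitting versus DMSO baseline.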

Read-out in experiment [15]: Thrombomodulin, THBD (gene 7056)
The experiment can be described thus: BSK_3C_Thrombomodulin: BioMAP Diversity Plus: 3C Assay for Thrombomodulin Biomarker Activity (AID 2283029). As to conditions: primary human endothelial cells (HUVEC); actives raise or lower the signal. The procedure, abridged: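 HUVEC, 3C conditions; compound 24 h; thrombomodulin by ELISA; bidirectional curve fit vs DMSO baseline; parallel SRB total-protein staining for cytotoxicity.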

Read-out in experiment [16]: Urokinase-type plasminogen activator receptor (uPAR), PLAUR (gene 5329)
The experiment can be described thus: BSK_4H_uPAR: BioMAP Diversity Plus: 4H Assay for Urokinase-type plasminogen activator receptor (uPAR) Biomarker Activity (AID 2283030). As to conditions: primary human endothelial cells (HUVEC); actives raise or lower the signal. A digest of the protocol:
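Human umbilical vein endothelial cells in the 4H system, 24 h after chemical dosing. Cell-surface uPAR measured by ELISA, fitted in both directions versus DMSO; cytotoxicity checked by SRB total protein in parallel cultures.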

Read-out in experiment [17]: Vascular endothelial growth factor receptor 2 (Homo sapiens) (UniProt P35968)
The experiment can be described thus: BSK_4H_VEGFRII: BioMAP Diversity Plus: 4H Assay for Vascular endothelial growth factor receptor 2 (VEGFR2) Biomarker Activity (AID 2283031).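 For AC50: cell-surface VEGFR2 protein level quantified by ELISA.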 The settings on record: primary human endothelial cells (HUVEC); actives raise or lower the signal. The procedure, abridged:
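Primary human umbilical vein endothelial cells (4H system), 24 h exposure; cell-surface VEGFR2 measured by ELISA. Bidirectional fitting versus DMSO; cytotoxicity checked in parallel by SRB total-protein staining.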

Read-out in experiment [18]: Human Leukocyte Antigen - DR isotype (HLADR), HLA-DRA (gene 3122)
Description: BSK_BE3C_HLADR: BioMAP Diversity Plus: BE3C Assay for Human Leukocyte Antigen - DR isotype (HLADR) Biomarker Activity (AID 2283032). As to conditions: primary human bronchial epithelial cells; actives raise or lower the signal. A digest of the protocol:
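Primary human bronchial epithelial cells (BE3C); 24 h chemical exposure; HLA-DR by ELISA; bidirectional curve fit vs DMSO baseline.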

Experiment [19] can be described thus: BSK_3C_Vis: BioMAP Diversity Plus: 3C Assay for Morphology Visualization (AID 2283025).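 Note: fitted both ways so gain or loss versus DMSO counts.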 The settings on record: primary human endothelial cells (HUVEC). A digest of the protocol:
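HUVEC, 3C system; light microscopy of morphology at 24 h post-dose. Bidirectional fit vs DMSO baseline. Secondary readout, background-control function.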

Sequence of human Thyroid Receptor alpha (THRa1), THRA (gene 7067) (P10827 whole entry, looked up, the tested form may be a part): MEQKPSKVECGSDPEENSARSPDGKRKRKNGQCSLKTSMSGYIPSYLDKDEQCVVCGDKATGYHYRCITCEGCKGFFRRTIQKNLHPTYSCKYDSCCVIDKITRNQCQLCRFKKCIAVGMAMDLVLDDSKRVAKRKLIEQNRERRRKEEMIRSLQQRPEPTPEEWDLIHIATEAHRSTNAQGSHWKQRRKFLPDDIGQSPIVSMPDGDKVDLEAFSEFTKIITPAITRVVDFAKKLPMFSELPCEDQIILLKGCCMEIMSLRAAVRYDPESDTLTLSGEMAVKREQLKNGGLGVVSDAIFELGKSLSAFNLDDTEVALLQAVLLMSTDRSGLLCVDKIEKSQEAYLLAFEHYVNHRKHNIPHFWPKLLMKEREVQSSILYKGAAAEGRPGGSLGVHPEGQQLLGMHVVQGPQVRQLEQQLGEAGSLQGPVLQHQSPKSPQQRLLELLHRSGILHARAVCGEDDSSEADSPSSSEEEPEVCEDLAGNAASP
Sequence of human Vitamin D Receptor (VDR), VDR (gene 7421) (P11473 whole entry, looked up, the tested form may be a part): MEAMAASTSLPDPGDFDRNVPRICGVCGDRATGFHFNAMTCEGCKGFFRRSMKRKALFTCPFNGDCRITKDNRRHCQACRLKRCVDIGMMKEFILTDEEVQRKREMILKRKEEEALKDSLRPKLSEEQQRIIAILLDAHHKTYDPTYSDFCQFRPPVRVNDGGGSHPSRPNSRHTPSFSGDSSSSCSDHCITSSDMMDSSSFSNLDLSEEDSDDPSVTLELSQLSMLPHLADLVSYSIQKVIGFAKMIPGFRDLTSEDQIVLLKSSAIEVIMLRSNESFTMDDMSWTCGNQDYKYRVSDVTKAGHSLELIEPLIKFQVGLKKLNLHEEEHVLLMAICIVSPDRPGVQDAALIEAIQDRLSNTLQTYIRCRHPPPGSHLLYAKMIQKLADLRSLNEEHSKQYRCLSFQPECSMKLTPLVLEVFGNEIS
Sequence of E-selectin (Homo sapiens) (P16581 whole entry, looked up): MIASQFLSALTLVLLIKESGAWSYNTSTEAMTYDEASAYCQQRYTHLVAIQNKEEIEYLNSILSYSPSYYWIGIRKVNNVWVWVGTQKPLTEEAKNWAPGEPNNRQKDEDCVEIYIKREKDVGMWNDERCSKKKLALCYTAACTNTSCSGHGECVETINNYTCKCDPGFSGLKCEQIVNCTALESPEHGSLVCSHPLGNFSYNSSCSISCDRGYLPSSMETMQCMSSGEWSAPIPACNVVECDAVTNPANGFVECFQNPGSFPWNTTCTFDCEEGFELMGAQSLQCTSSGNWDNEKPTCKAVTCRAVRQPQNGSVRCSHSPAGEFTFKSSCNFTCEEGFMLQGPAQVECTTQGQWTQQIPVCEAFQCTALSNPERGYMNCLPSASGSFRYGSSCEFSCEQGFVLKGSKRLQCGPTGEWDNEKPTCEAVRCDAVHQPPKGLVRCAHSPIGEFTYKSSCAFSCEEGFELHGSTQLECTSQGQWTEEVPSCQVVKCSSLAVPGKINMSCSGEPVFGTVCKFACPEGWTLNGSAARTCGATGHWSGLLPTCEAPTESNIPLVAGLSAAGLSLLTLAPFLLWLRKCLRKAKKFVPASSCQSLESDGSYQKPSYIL

For orientation: AC50 means the concentration giving half of the maximal activity seen. Turning to `CC(C)(c1cc(Br)c(OCCO)c(Br)c1)c1cc(Br)c(OCCO)c(Br)c1`, the outcome in [1], in experiment [3], in experiment [9], in experiment [14] and in experiment [18] was inactive. The AC50 was 16.2 µM (active) in experiment [2]; 11.7 µM (active) in [4]; 5.24 µM (active) in [5]; 18.6 µM (active) in experiment [6]; 16.2 µM (active) in [7]; 27.6 µM (active) in experiment [8]. The AC50 in experiment [10] is 19.3 µM (active); in experiment [11], 911 nM (active); in [12], 8.19 µM (active); in experiment [13], 16.2 µM (active); in experiment [15], 28.6 µM (active); in experiment [16], 11.7 µM (active). Also, the AC50 in experiment [17] is 9.45 µM (active).
On to `O=S(=O)(O)c1ccccc1C=Cc1ccc(-c2ccc(C=Cc3ccccc3S(=O)(=O)O)cc2)cc1`, for which the molecule was called inactive in experiment [1] and in experiment [9].
Regarding `CC(=O)[C@H]1[C@H](C#N)C[C@H]2[C@@H]3CC=C4C[C@@H](O)CC[C@]4(C)[C@H]3CC[C@@]21C`, the molecule was classed as inactive in [1] and in experiment [9].
As for `O=C1CCCN1CCO`, the result in experiment [1], in [2], in experiment [3], in experiment [4], in [5] and in experiment [6] was inactive. The result in experiment [7], in [8], in experiment [9], in experiment [10], in [11] and in experiment [12] was inactive. Further, the result in experiment [13], in experiment [14], in [15], in experiment [16], in experiment [17] and in experiment [18] was inactive.
With `CC(C)C(=O)C(C)C`, the call in experiment [1], in [2], in [3], in [4], in experiment [5] and in experiment [6] was inactive. Also, the outcome in experiment [7], in experiment [8], in [10], in experiment [11], in [19] and in experiment [12] was inactive. For the same molecule, the outcome in experiment [13], in experiment [14], in experiment [15], in [16], in experiment [17] and in [18] was inactive.
As for `CCO[Si](CCCN=C=O)(OCC)OCC`, the outcome in experiment [1], in [2], in [3], in [4], in experiment [5] and in [6] was inactive. Moreover, the outcome in [7], in experiment [8], in experiment [10], in experiment [11], in experiment [19] and in experiment [12] was inactive. The result in experiment [13], in experiment [14], in experiment [15], in [16], in experiment [17] and in experiment [18] was inactive.
Regarding `C=C(C)c1cccc(C(C)(C)N=C=O)c1`, the call in experiment [1] and in experiment [9] was inactive.
For the molecule `O=C(O)c1cc(Cl)cc([N+](=O)[O-])c1Cl`, the molecule was classed as inactive in experiment [1] and in [9].
In the case of `COC(F)(F)C(F)(C(F)(F)F)C(F)(F)F`, the molecule was classed as inactive in experiment [1] and in [9].
